Source: PubChem BioAssay (Tox21)
Records with an inconclusive call do not appear. Values without a mark were called inactive. The call rests on the fitted dose curve; in most records, active means well fitted cell-killing curve with a large enough effect in the repeat runs; inconclusive means weak or mixed curves, or effect the other way; inactive means no such curve, though single readings can be large or run the other way.

Assay: qHTS assay to identify small molecule agonists of the estrogen receptor alpha (ER-alpha) signaling pathway in the presence of an antagonist - cell viability counter screen (AID 1259386);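 further: cells exposed to compounds for 22 h at 37 °C before the viability read; nearly all actives have a fitted effect of over 30% in size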
Settings: VM7Luc4E2 viability, CellTiter-Fluor fluorescence, 22 h; series mostly up to 92.4 µM; activity change, negative = cytotoxicity: at the top concentration
Outline: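 ICI-182,780 at 10.0nM final accompanies the compound titration (15 concentrations, 22hr, 37C) on VM7Luc4E2 cells. The CellTiter-Fluor fluorescence readout runs in the same wells as the luciferase assay.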
On the % scale 0 is the no-effect control and ±100 the full control effect.

SMILES | activity change, negative = cytotoxicity
COc1ncc(F)c2nc(S(=O)(=O)Nc3c(F)cccc3F)nn12 | -0.436% [at 42.5 µM]
CC(C1CC1)C(O)(Cn1cncn1)c1ccc(Cl)cc1 (configuration not stated) | 1.52%
CCCCOP(=O)(O)OCCCC | 3.28%
CN(N=O)C(N)=O | 0.295%
OCCSCSCCO | 0.143%
ClCC(Cl)Cl | 0.366%
O=C(O)c1cccc(Cl)c1 | -3.76%
CS(=O)(=O)c1cc(C(F)(F)F)ccc1C(=O)c1cnoc1C1CC1 | 0.261%
CC1CN1P(=O)(N1CC1C)N1CC1C (configuration not stated) | 1.99%
COC(=O)c1ccccc1S(=O)(=O)NC(=O)Nc1nc(C)cc(C)n1 | 0.758%
CCSC(=O)N(CC)C1CCCCC1 | 1.16%
CC(=O)CC(c1ccc(Cl)cc1)c1c(O)c2ccccc2oc1=O (configuration not stated) | 0.295%
CCOP(=O)(OCC)OP(=O)(OCC)OCC | 0.33%
CNC(=O)Oc1ccccc1C1OCCO1 | 0.648%
N#CCCC#N | -2.68%
COC(=O)c1ccccc1S(=O)(=O)NC(=O)N(C)c1nc(C)nc(OC)n1 | 0.127%
Cc1ncc(CNC(=O)N(CCCl)N=O)c(N)n1 | -0.299% [at 42.5 µM]
Clc1ccccc1N1CCNCC1 | -5.42% [at 42.5 µM]
O=P(O)(Oc1ccccc1)Oc1ccccc1 | 0.866%

SMILES | activity change, negative = cytotoxicity
BrCCCCCCBr | -4.32%
C[N+](C)=CCl | 0.0323%
O=c1oc2ccccc2c(O)c1C1CCCc2ccccc21 (configuration not stated) | 1.43%
O=C(Oc1ccc(Br)cc1)N1CCN2CCC1CC2 | -0.834%
COc1cc(OC)nc(NC(=O)NS(=O)(=O)c2ncccc2C(=O)N(C)C)n1 | 3.99%
Cc1cc(C)c(C(=O)P(=O)(C(=O)c2c(C)cc(C)cc2C)c2ccccc2)c(C)c1 | 0.308%
ClC(Cl)Br | 1.12%
Cc1coc2c1CCC(C)C2 (configuration not stated) | -1.75%
C[C@]12CC[C@H]3[C@@H](CC=C4C[C@@H](O)CC[C@@]43C)[C@@H]1CC[C@@H]2O | 2.98% [at 42.5 µM]
O=NN1CCCCC1 | -2.47%
O=[N+]([O-])c1ccc(CBr)cc1 | 0.437%
C=CC1CC=CCC1 (configuration not stated) | 1.38%
CC(C)NCC(O)c1ccc(N)c(C#N)c1 (configuration not stated) | -3.55% [at 42.5 µM]
COc1cc(C[C@@H](C)N)c(OC)cc1C | -12.7%
c1ccc(N2CCNCC2)cc1 | -3.06% [at 42.5 µM]
CNC(=O)Oc1cccc(C(C)C)c1 | 0.929%
CC1=NNC(=O)N(/N=C/c2cccnc2)C1 | 2.43%
CCC(=O)c1ccccc1 | 0.797%
